Consider 15 compounds from PubChem BioAssay.

Active and inactive are the calls of the source.

Test [1] can be described thus: A549 cell viability effects, profiling panel, calcein-AM fluorescence, 48 h, basal (AID 1162). The settings on record: higher = more signal.
A short description of test [2]: adipocyte viability effects, profiling panel, cell-based, 3T3-L1 adipocytes, calcein-AM fluorescence, 48 h, basal (AID 1163). The settings on record: 3T3-L1 adipocytes viability, higher = more signal.
Test [3] in a line: HepG2 cell viability effects, profiling panel, calcein-AM fluorescence, 48 h, basal (AID 1164). The settings on record: higher = more signal.
The nature of test [4]: MM1S cell viability effects, profiling panel, calcein-AM fluorescence, 48 h, basal (AID 1165).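 Further: viability of MM1S multiple myeloma cells under basal unstimulated conditions.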 The settings on record: higher = more signal.
Test [5] can be described thus: basal RPMI8226 viability, no added stimulus, profiling panel, cell-based, calcein-AM fluorescence, 48 h, PK04 Diversity Set (AID 1166).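 Further: cells grown under basal conditions without added stimulus.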 The settings on record: RPMI8226 myeloma viability, higher = more signal.
Test [6] can be described thus: basal HepG2 mitochondrial membrane potential changes, profiling panel, cell-based, JC-1 fluorescence, 24 h, 100 nL compound (AID 1167). The settings on record: higher = more signal.
Test [7] can be described thus: basal 3T3-L1 adipocyte mitochondrial potential changes, profiling panel, cell-based, JC-1 fluorescence, 3T3-L1 adipocytes, 24 h, 100 nL compound (AID 1168). The settings on record: JC-1 mitochondrial fluorescence, higher = more signal, called active from +8 up or from −8 down.
The nature of test [8]: basal RPMI8226 mitochondrial membrane potential changes, profiling panel, cell-based, JC-1 fluorescence, 24 h, 100 nL compound (AID 1169). The settings on record: RPMI8226 myeloma, JC-1 mitochondrial potential fluorescence, higher = more signal.
A short description of test [9]: basal MM1S mitochondrial membrane potential changes, profiling panel, cell-based, JC-1 fluorescence, 24 h, 100 nL compound (AID 1170). The settings on record: higher = more signal.
Test [10] can be described thus: A549 lung cancer cell viability effects, profiling panel, resazurin fluorescence, 24 h, PK04 Diversity Set (AID 1171). The settings on record: higher = more signal, called active from +8 up or from −8 down. For orientation: Alamar Blue is a resazurin reagent that responds to reducing activity.
Further: test concentration not given here.

Regarding `C=C(/C(=C/C[C@@H](OC(=O)c1ccncc1)c1ccc(CO)o1)c1cnc2ccccc2c1)C(C)C`, the z-score in test [1] was 0.755; in test [2], 1.61; in test [3], -0.993; in [4] it was -1.24; in test [5] it was 0.13; in test [6] it was -0.75. Moreover, the z-score in test [7] was 0.03 (inactive); in test [8], 0.0616; in test [9], 0.627; in test [10] it was 0.382 (inactive).

For the compound `Cc1ccc(S(=O)(=O)N2[C@@H](c3ccccc3)C(C(=O)O)=CC[C@H]2c2ccccc2)cc1`, the z-score is -0.0225 in test [1]; -0.426 in test [2]; -0.335 in test [3]; -0.107 in test [4]; -1.25 in [5]; -0.923 in test [6]. Moreover, the z-score in [7] was -0.17 (inactive); in [8], 0.621; in [9], 0.675; in [10] it was -1.08 (inactive).

As to `C=CCC(OC(C)=O)[C@@H]1[C@@H](N(Cc2cccc3ccccc23)C(=O)c2ccc(C)cc2)c2cc(OCCCO)ccc2N1C(=O)c1ccc(-c2ccccc2)cc1` (stereo not given in full), the z-score in [1] is 1.1; in test [2], 0.719; in test [3], 1.47; in test [4], 1.07; in test [5], 0.783; in test [6], 3.02. Further, the z-score in test [7] was -0.0453 (inactive); in [8] it was 0.456; in [9], -0.848; in test [10], 0.417 (inactive).

Regarding `[N-]=[N+]=NCc1ccccc1[C@H]1OC(c2ccc(OCCCO)cc2)=N[C@@]1(Cc1ccccc1N=[N+]=[N-])C(=O)NCc1ccccc1`, the z-score in [1] was -0.741; in test [2] it was 0.236; in test [3] it was -0.946; in [4], -2.4; in [5] it was -3.8; in [6] it was 0.37. Moreover, the z-score in test [7] is -0.296 (inactive); in test [8] it was -1.02; in test [9], -1.38; in test [10] it was 0.0642 (inactive).

On to `Cc1ccc(S(=O)(=O)c2cc3oc2CC[C@@H](CO)NC(=O)N(C)Cc2cn(nn2)C[C@H](Cc2ccccc2)NC3=O)cc1`, for which the z-score was 1.66 in test [1]; -0.129 in [2]; 0.372 in test [3]; -0.971 in test [4]; 1.28 in test [5]; 1.35 in test [6]. Further, the z-score is 0.856 (inactive) in test [7], 0.501 in [8], 0.536 in [9] and 1.39 (inactive) in test [10].

For the compound `COCCOC(=O)N1C(=O)[C@@]2(c3cc(C#CCC(C(=O)OC)C(=O)OC)ccc31)[C@H](c1ccccc1OCCO)N1[C@H](c3ccccc3)[C@H](c3ccccc3)OC(=O)[C@H]1[C@@H]2C(=O)N1CCCCCCC1`, the z-score in test [1] is 0.579; in test [2], -0.219; in test [3], 0.779; in [4], -0.895; in test [5] it was 0.103; in test [6], 0.335. Besides, the z-score in test [7] was 2.19 (inactive); in [8], -0.641; in [9], -1.34; in test [10], 0.719 (inactive).

Turning to `Cc1ccc(N2C(=O)c3ccccc3[C@@H](C(=O)NCC(F)(F)F)[C@@H]2c2ccc(CO)cc2)nc1`, the z-score in test [1] was 0.312; in test [2], 0.603; in [3], 0.471; in test [4] it was 0.0049; in test [5] it was 0.51; in test [6], 1.04. The z-score in test [7] was 0.884 (inactive); in test [8], -0.223; in test [9] it was 0.0421; in [10], 0.547 (inactive).

For `COC(=O)[C@@]1(Cc2ccccc2CN=[N+]=[N-])N=C(c2ccc(OCCCO)cc2)O[C@H]1c1ccccc1N=[N+]=[N-]`, the z-score in test [1] is -2.1; in test [2], 0.0397; in test [3], -2.36; in test [4], -2.99; in test [5], -3.63; in test [6] it was -0.00729. Also, the z-score in test [7] was -0.222 (inactive); in test [8] it was -1.19; in [9], -2.29; in test [10], -1.35 (inactive).

`COc1ccc(NN2C(C(O)c3cc(OC)c(OC)c(OC)c3)C=CC3C(=O)N(C4CCCCC4)C(=O)C32)cc1` (stereo not given): the z-score in test [1] was -0.753; in [2], -1.42; in test [3], 1.17; in test [4], 0.651; in test [5], -0.177; in test [6], 0.861. Further, the z-score was -0.569 (inactive) in test [7], 0.00692 in test [8], -1.78 in test [9] and 0.239 (inactive) in test [10].

Take `COCCOC(=O)N1C(=O)[C@@]2(c3cc(C#CCCO)ccc31)[C@H](c1ccc(OCCO)cc1)N1[C@H](c3ccccc3)[C@H](c3ccccc3)OC(=O)[C@H]1[C@@H]2C(=O)NC[C@H](O)c1ccccc1`: the z-score in [1] was 0.0831; in test [2] it was 1.33; in test [3], -0.796; in [4], 0.0067; in [5], -1.06; in test [6], -0.0377. The z-score in test [7] was 0.357 (inactive); in [8] it was 0.0686; in [9], -0.709; in test [10], 0.703 (inactive).

In the case of `CCOC(=O)[C@H]1C/C=C/C[C@H](C(=O)OCC)C(=O)O[C@H]2[C@@H](OC)O[C@H](CO)[C@@H](OC(=O)Nc3ccc(Br)cc3)[C@@H]2OC1=O`, the z-score is -4.47 in test [1]; -0.34 in test [2]; -5.12 in test [3]; -3.28 in test [4]; -4.16 in test [5]; -3.44 in [6]. Further, the z-score in test [7] is 2.89 (inactive); in [8] it was -0.948; in test [9], -1.83; in test [10], -7.29 (inactive).

Turning to `C[C@H]1C2[C@H](Cc3ccccc3)NC(=O)[C@]23C(=O)N[C@H](Cc2ccccc2)C(=O)N[C@@H](Cc2ccccc2)C(=O)NC/C=C\C/C=C/C3[C@@H]2O[C@]12C` (stereo not given in full), the z-score in test [1] was 0.373; in test [2], 0.353; in test [3] it was 0.0599; in test [4], -0.442; in [5], -1.35; in [6], 1.24. Besides, the z-score was 0.4 (inactive) in [7], -0.52 in test [8], 0.29 in test [9] and 0.276 (inactive) in test [10].

For the compound `CCC(=O)[C@]12O[C@@]3([C@@H]4C(=O)OCC[C@@H]41)N(CC)C(C)=C(C(=O)OC)[C@@H](c1ccccc1)N3C2=O`, the z-score in [1] was 0.569; in [2], 1.77; in [3], 0.0496; in test [4], -0.868; in test [5], -1.8; in test [6], 0.684. The z-score in test [7] was 0.112 (inactive); in test [8], -0.537; in [9], 0.541; in test [10] it was -0.257 (inactive).

With `O=C1c2ccccc2[C@](Cc2ccccc2I)(C(=O)NCC(F)(F)F)[C@H](c2ccc(CO)cc2)N1Cc1ccccc1C(F)(F)F`, the z-score is 0.187 in [1]; 1.31 in test [2]; -0.529 in [3]; -2.72 in test [4]; -2.27 in test [5]; 0.535 in test [6]. Further, the z-score in [7] was -0.225 (inactive); in [8] it was -0.248; in test [9] it was 0.415; in [10], 1.32 (inactive).

Consider `CCCCO[C@H]1C[C@H]2C(Br)=C[C@@]1(CO)C(=O)[C@]21CO1`, for which the z-score in test [1] is 0.491; in [2], 0.53; in test [3], -0.337; in [4], -0.997; in test [5] it was -0.545; in [6], 0.76. In addition, the z-score in [7] was 1.33 (inactive); in test [8], -1.12; in test [9], 0.149; in test [10] it was 0.6 (inactive).
